Source: PubChem BioAssay (NCI)
The panel holds about 79,000 compounds, 15% with a hit somewhere; the sample as a whole holds those more often. A number with no mark means an inactive call. Calls of active or inactive are those of the source. Cut-off read from the data, not from the text of the source: active = growth inhibition above about 70%; inactive = the rest.

Columns and labels:
[1] = NCI Yeast Anticancer Drug Screen. Data for the rad52 strain (AID 147);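 note: 0% = growth of vehicle-treated control cultures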; settings: S. cerevisiae rad52 mutant growth inhibition, stronger effect = higher value
Method in brief: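 Here a repair-compromised yeast strain receives each compound; its growth is then quantified and normalised to vehicle-only controls.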

[2] = NCI Yeast Anticancer Drug Screen. Data for the wt1 strain (AID 149);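 note: 0% = growth of vehicle-treated wt1 cultures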; settings: S. cerevisiae wt1 strain (SPY 50644) growth inhibition, stronger effect = higher value
Method in brief: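 Yeast wt1 strain exposed to compounds; growth inhibition measured relative to vehicle-treated controls.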

[3] = NCI Yeast Anticancer Drug Screen. Data for the rad50EPP+ strain (AID 151);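 note: 0% = growth of vehicle-treated control cultures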; settings: S. cerevisiae rad50 mutant strain, stronger effect = higher value
Method in brief: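 Read-out is yeast growth inhibition relative to vehicle; cells used were the rad50EPP+ strain.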

[4] = NCI Yeast Anticancer Drug Screen. Data for the mgt1 strain (AID 153); settings: S. cerevisiae mgt1 mutant growth inhibition, stronger effect = higher value
Method in brief: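 Measured: inhibition of mgt1 yeast growth by compound, normalized to vehicle-treated cultures.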

[5] = NCI Yeast Anticancer Drug Screen. Data for the rad50 strain (AID 155);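 note: 0% = growth of vehicle-only cultures of the same strain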; settings: S. cerevisiae rad50 strain growth inhibition, stronger effect = higher value
Method in brief: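 Yeast carrying a defined DNA repair defect were exposed to test compounds, and growth was compared with vehicle-treated controls to give percent inhibition.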

[6] = NCI Yeast Anticancer Drug Screen. Data for the mec2-1 strain (AID 157); settings: S. cerevisiae mec2-1 strain, stronger effect = higher value
Method in brief: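 Using mec2-1 yeast: add compound, measure growth, express inhibition versus vehicle-treated cultures.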

[7] = NCI Yeast Anticancer Drug Screen. Data for the rad14 strain (AID 159);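 note: 0% = growth of vehicle-treated control cultures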; settings: S. cerevisiae rad14 strain growth inhibition, stronger effect = higher value
Method in brief: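 Yeast cells carrying a defined DNA-repair defect were exposed to compounds, and growth inhibition was calculated relative to vehicle-treated control cultures.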

[8] = NCI Yeast Anticancer Drug Screen. Data for the sgs1 mgt1 strain (AID 161);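 note: 0% = growth of cultures given vehicle only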; settings: S. cerevisiae sgs1 mgt1 strain, stronger effect = higher value
Method in brief: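 Compounds are added to genetically altered yeast, and growth is compared with cultures given vehicle alone to give percent inhibition.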

[9] = NCI Yeast Anticancer Drug Screen. Data for the CLN2oe strain (AID 163);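 note: 0% = growth of vehicle-only control cultures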; settings: S. cerevisiae CLN2oe strain, stronger effect = higher value
Method in brief: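 Whole-cell yeast growth assay. A strain engineered for altered cell-cycle control received compound, and inhibition relative to vehicle-treated cultures was recorded.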

[10] = NCI Yeast Anticancer Drug Screen. Data for the cln2 rad14 strain (AID 165);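 note: 0% = growth equal to vehicle treated cultures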; settings: S. cerevisiae cln2 rad14 strain, stronger effect = higher value
Method in brief: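 Yeast strain cln2 rad14, bearing defects in cell cycle control and DNA repair, serves as the test system; values reflect growth inhibition compared with vehicle.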

[11] = NCI Yeast Anticancer Drug Screen. Data for the bub3 strain (AID 167); settings: S. cerevisiae bub3 mutant strain, stronger effect = higher value
Method in brief: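 Compounds were applied to a genetically altered yeast strain carrying a cell-cycle control defect. Growth inhibition was scored against vehicle-treated controls.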

[12] = NCI Yeast Anticancer Drug Screen. Data for the wt2 strain (AID 169);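 note: 0% = growth of vehicle-treated yeast cultures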; settings: S. cerevisiae wt2 strain growth inhibition, stronger effect = higher value
Method in brief: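 Treated yeast vs. vehicle-treated yeast: growth inhibition determined.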

[13] = NCI Yeast Anticancer Drug Screen. Data for the mlh1 strain (AID 171);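 note: 0% = growth of vehicle-treated control cultures of the same strain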; settings: S. cerevisiae mlh1 strain growth inhibition, stronger effect = higher value
Method in brief: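 A yeast strain with a defined genetic lesion serves as the test organism. Cultures receive compound or vehicle, and growth is measured.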

[14] = NCI Yeast Anticancer Drug Screen. Data for the sgs1 strain (AID 173);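 note: 0% = growth of vehicle-only control cultures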; settings: S. cerevisiae sgs1 mutant, stronger effect = higher value
Method in brief: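 A genetically defined yeast mutant is incubated with the test compound, and its growth is compared to that of the same strain given vehicle.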

[15] = NCI Yeast Anticancer Drug Screen. Data for the mlh1 rad18 strain (AID 175); settings: S. cerevisiae mlh1 rad18 strain growth inhibition, stronger effect = higher value
Method in brief: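 Steps: expose repair-defective yeast to compound; measure growth; express inhibition against vehicle-treated controls.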

[16] = NCI Yeast Anticancer Drug Screen. Data for the rad18 strain (AID 177); settings: S. cerevisiae rad18 mutant growth inhibition, stronger effect = higher value
Method in brief: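 Measured value is growth inhibition of a yeast strain bearing a DNA repair alteration, referenced to vehicle-treated cells.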

[17] = at 5.0 µM (retest, dose inferred, filed as 0.5)
[18] = at 50.0 µM (retest, dose inferred, filed as 5.0)

Cc1ccc2ccc(O)cc2c1
growth inhibition ([1]; at 1.2 µM): -31%
growth inhibition ([1]; at 3.7 µM): -35%
growth inhibition ([1]; at 11.0 µM): -30%
growth inhibition ([1]; at 33.0 µM): -31%
growth inhibition ([1]; at 100.0 µM): 80% (active)
growth inhibition ([2]; at 1.2 µM): -22%
growth inhibition ([2]; at 3.7 µM): -16%
growth inhibition ([2]; at 11.0 µM): -19%
growth inhibition ([2]; at 33.0 µM): -11%
growth inhibition ([2]; at 100.0 µM): 71% (active)
growth inhibition ([3]; at 1.2 µM): -25%
growth inhibition ([3]; at 3.7 µM): -49%
growth inhibition ([3]; at 11.0 µM): -25%
growth inhibition ([3]; at 33.0 µM): -12%
growth inhibition ([3]; at 100.0 µM): 46%
growth inhibition ([4]; at 1.2 µM): -25%
growth inhibition ([4]; at 3.7 µM): -19%
growth inhibition ([4]; at 11.0 µM): -22%
growth inhibition ([4]; at 33.0 µM): -21%
growth inhibition ([4]; at 100.0 µM): 50%
growth inhibition ([5]; at 1.2 µM): -23%
growth inhibition ([5]; at 3.7 µM): -28%
growth inhibition [5, 17]: -9%
growth inhibition ([5]; at 11.0 µM): -38%
growth inhibition ([5]; at 33.0 µM): -11%
growth inhibition [5, 18]: 33%
growth inhibition ([5]; at 50.0 µM): 58.2%
growth inhibition ([5]; at 100.0 µM): 92% (active)
growth inhibition ([6]; at 1.2 µM): -37%
growth inhibition ([6]; at 3.7 µM): -33%
growth inhibition [6, 17]: -10%
growth inhibition ([6]; at 11.0 µM): -32%
growth inhibition ([6]; at 33.0 µM): -42%
growth inhibition [6, 18]: 95% (active)
growth inhibition ([6]; at 50.0 µM): 1.85%
growth inhibition ([6]; at 100.0 µM): 50%
growth inhibition ([7]; at 1.2 µM): -18%
growth inhibition ([7]; at 3.7 µM): -20%
growth inhibition ([7]; at 11.0 µM): -23%
growth inhibition ([7]; at 33.0 µM): -25%
growth inhibition ([7]; at 100.0 µM): 56%
growth inhibition [8, 17]: 5%
growth inhibition [8, 18]: 43%
growth inhibition ([8]; at 50.0 µM): 80.1% (active)
growth inhibition ([9]; at 1.2 µM): -10%
growth inhibition ([9]; at 3.7 µM): -13%
growth inhibition ([9]; at 11.0 µM): -9%
growth inhibition ([9]; at 33.0 µM): -17%
growth inhibition ([9]; at 100.0 µM): 83% (active)
growth inhibition [10, 17]: 4%
growth inhibition [10, 18]: 53%
growth inhibition ([10]; at 50.0 µM): 82% (active)
growth inhibition ([11]; at 1.2 µM): 4%
growth inhibition ([11]; at 3.7 µM): 10%
growth inhibition [11, 17]: 4%
growth inhibition ([11]; at 11.0 µM): 14%
growth inhibition ([11]; at 33.0 µM): 14%
growth inhibition [11, 18]: 23%
growth inhibition ([11]; at 50.0 µM): 86.7% (active)
growth inhibition ([11]; at 100.0 µM): 88% (active)
growth inhibition ([12]; at 1.2 µM): -18%
growth inhibition ([12]; at 3.7 µM): -19%
growth inhibition ([12]; at 11.0 µM): -21%
growth inhibition ([12]; at 33.0 µM): -20%
growth inhibition ([12]; at 100.0 µM): 56%
growth inhibition ([13]; at 1.2 µM): -9%
growth inhibition ([13]; at 3.7 µM): -19%
growth inhibition ([13]; at 11.0 µM): -27%
growth inhibition ([13]; at 33.0 µM): -24%
growth inhibition ([13]; at 100.0 µM): 68%
growth inhibition ([14]; at 1.2 µM): -24%
growth inhibition ([14]; at 3.7 µM): -14%
growth inhibition ([14]; at 11.0 µM): -38%
growth inhibition ([14]; at 33.0 µM): -19%
growth inhibition ([14]; at 100.0 µM): 32%
growth inhibition [15, 17]: -33%
growth inhibition [15, 18]: 63%
growth inhibition ([15]; at 50.0 µM): 48.5%
growth inhibition ([16]; at 1.2 µM): -21%
growth inhibition ([16]; at 3.7 µM): -32%
growth inhibition ([16]; at 11.0 µM): -22%
growth inhibition ([16]; at 33.0 µM): -23%
growth inhibition ([16]; at 100.0 µM): 69%

C[Si](C)(C)CNC(=O)OCc1ccccc1
growth inhibition ([1]; at 1.2 µM): -1%
growth inhibition ([1]; at 3.7 µM): -4%
growth inhibition ([1]; at 11.0 µM): 6%
growth inhibition ([1]; at 33.0 µM): 2%
growth inhibition ([1]; at 100.0 µM): 16%
growth inhibition ([2]; at 1.2 µM): 2%
growth inhibition ([2]; at 3.7 µM): -2%
growth inhibition ([2]; at 11.0 µM): -3%
growth inhibition ([2]; at 33.0 µM): -4%
growth inhibition ([2]; at 100.0 µM): -3%
growth inhibition ([3]; at 1.2 µM): 1%
growth inhibition ([3]; at 3.7 µM): -1%
growth inhibition ([3]; at 11.0 µM): 10%
growth inhibition ([3]; at 33.0 µM): 21%
growth inhibition ([3]; at 100.0 µM): 41%
growth inhibition ([4]; at 1.2 µM): 7%
growth inhibition ([4]; at 3.7 µM): 5%
growth inhibition ([4]; at 11.0 µM): -5%
growth inhibition ([4]; at 33.0 µM): -4%
growth inhibition ([4]; at 100.0 µM): 12%
growth inhibition ([5]; at 1.2 µM): 1%
growth inhibition ([5]; at 3.7 µM): -10%
growth inhibition [5, 17]: -1%
growth inhibition ([5]; at 11.0 µM): 1%
growth inhibition ([5]; at 33.0 µM): 19%
growth inhibition [5, 18]: -8%
growth inhibition ([5]; at 50.0 µM): 37.1%
growth inhibition ([5]; at 100.0 µM): 56%
growth inhibition ([6]; at 1.2 µM): -2%
growth inhibition ([6]; at 3.7 µM): -3%
growth inhibition [6, 17]: -1%
growth inhibition ([6]; at 11.0 µM): 1%
growth inhibition ([6]; at 33.0 µM): 1%
growth inhibition [6, 18]: 32%
growth inhibition ([6]; at 50.0 µM): 21.9%
growth inhibition ([6]; at 100.0 µM): 11%
growth inhibition ([7]; at 1.2 µM): -1%
growth inhibition ([7]; at 3.7 µM): -1%
growth inhibition ([7]; at 11.0 µM): 0%
growth inhibition ([7]; at 33.0 µM): 0%
growth inhibition ([7]; at 100.0 µM): 6%
growth inhibition [8, 17]: -8%
growth inhibition [8, 18]: -13%
growth inhibition ([8]; at 50.0 µM): 4.25%
growth inhibition ([9]; at 1.2 µM): -3%
growth inhibition ([9]; at 3.7 µM): -3%
growth inhibition ([9]; at 11.0 µM): 7%
growth inhibition ([9]; at 33.0 µM): 4%
growth inhibition ([9]; at 100.0 µM): 5%
growth inhibition [10, 17]: 14%
growth inhibition [10, 18]: 20%
growth inhibition ([10]; at 50.0 µM): -22.8%
growth inhibition ([11]; at 1.2 µM): 4%
growth inhibition ([11]; at 3.7 µM): 15%
growth inhibition [11, 17]: 6%
growth inhibition ([11]; at 11.0 µM): 35%
growth inhibition ([11]; at 33.0 µM): 83% (active)
growth inhibition [11, 18]: 93% (active)
growth inhibition ([11]; at 50.0 µM): 93.5% (active)
growth inhibition ([11]; at 100.0 µM): 94% (active)
growth inhibition ([12]; at 1.2 µM): -1%
growth inhibition ([12]; at 3.7 µM): -1%
growth inhibition ([12]; at 11.0 µM): -1%
growth inhibition ([12]; at 33.0 µM): 0%
growth inhibition ([12]; at 100.0 µM): 3%
growth inhibition ([13]; at 1.2 µM): 3%
growth inhibition ([13]; at 3.7 µM): -7%
growth inhibition ([13]; at 11.0 µM): 4%
growth inhibition ([13]; at 33.0 µM): 18%
growth inhibition ([13]; at 100.0 µM): 38%
growth inhibition ([14]; at 1.2 µM): 1%
growth inhibition ([14]; at 3.7 µM): -1%
growth inhibition ([14]; at 11.0 µM): 1%
growth inhibition ([14]; at 33.0 µM): 1%
growth inhibition ([14]; at 100.0 µM): 4%
growth inhibition [15, 17]: -14%
growth inhibition [15, 18]: -1%
growth inhibition ([15]; at 50.0 µM): 7.5%
growth inhibition ([16]; at 1.2 µM): -3%
growth inhibition ([16]; at 3.7 µM): -2%
growth inhibition ([16]; at 11.0 µM): 8%
growth inhibition ([16]; at 33.0 µM): 17%
growth inhibition ([16]; at 100.0 µM): 49%
